Only some compounds are listed: those with a hit (about 3.5% of all), similar ones and a draw of the others.
GDH-TPI counter-1 = inhibits GDH-TPI coupling enzymes, artifact for Mtb FBA screen. GDH-TPI coupled enzyme counterscreen, NADH absorbance. inhibition, % at 4.8 µM. 360,000 tested, 1.2% active. AID 588335; in the data active = inhibition above about 30%;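 note: 0% = DMSO wells and 100% = wells lacking the enzyme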
Mtb betalactam = beta-lactam sensitization of Mtb H37Rv | M. tuberculosis H37Rv growth with meropenem, percent inhibition | inhibition, % at 25 µM | 330,000 tested, 0.27% active | AID 434955; call rule not given here;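 note: growth measured after seven days incubation then overnight dye step; 0% = bacteria only wells and 100% = bacteria with antibiotic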
Rv3671c protease = Rv3671c (M. tuberculosis) protease inhibition. P9WHR9. inhibition, % at 5.96 µM. 320,000 tested, 0.048% active. AID 2606; in the data active = inhibition above about 38%;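 note: extracellular domain of Rv3671c used as enzyme; 0% = enzyme with DMSO and 100% = no enzyme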
UGM FP inh = Mtb UDP-galactopyranose mutase inhibition; P9WIQ1; purified UGM, fluorescence polarization probe displacement; 320,000 tested, 0.06% active; inhibition, % at 10 µM; in the data active = inhibition above about 10%, passing the limit was not always enough
Target sequence (P9WIQ1 whole entry, looked up): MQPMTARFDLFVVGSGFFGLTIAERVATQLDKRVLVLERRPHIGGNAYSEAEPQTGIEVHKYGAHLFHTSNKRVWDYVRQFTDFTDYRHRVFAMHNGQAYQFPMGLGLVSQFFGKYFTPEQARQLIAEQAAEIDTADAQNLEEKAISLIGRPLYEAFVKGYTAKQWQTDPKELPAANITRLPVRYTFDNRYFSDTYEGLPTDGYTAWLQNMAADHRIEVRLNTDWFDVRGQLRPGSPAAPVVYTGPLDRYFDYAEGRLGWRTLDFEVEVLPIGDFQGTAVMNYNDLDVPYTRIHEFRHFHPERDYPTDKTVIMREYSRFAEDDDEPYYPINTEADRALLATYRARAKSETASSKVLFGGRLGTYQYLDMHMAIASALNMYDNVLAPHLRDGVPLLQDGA
Mtb FBA inh = inhibits M. tuberculosis FBA enzyme; P9WQA3; purified M. tuberculosis FBA, fluorescence read-out; inhibition, % at 1 µM; 360,000 tested, 2.3% active; AID 588726;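 note: 0% = vehicle and 100% = reference inhibitor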
Mtb FBA confirm = confirmation of M. tuberculosis fructose-bisphosphate aldolase inhibitors. shares compounds with Mtb FBA inh. purified M. tuberculosis FBA, fluorescence read-out. inhibition, % at 1 µM. 5,600 tested, 78% active. AID 651616;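 note: 0% = vehicle wells and 100% = reference inhibitor wells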
GDH-TPI counter-2 = inhibits GDH-TPI coupling enzymes, flagging Mtb FBA hits | inhibition, % at 1 µM | AID 652141 | GDH-TPI coupled enzyme counterscreen, fluorescence | shares compounds with Mtb FBA inh | 5,600 tested, 81% active; in the data active = inhibition above about 10%
* = called active by the depositor; . = no result given; + = active, no number. Cut-off read from the data, not from the text of the source, unless noted: active = inhibition above about 27%; inactive = the rest.

SMILES	GDH-TPI counter-1	Mtb betalactam	Rv3671c protease	UGM FP inh	Mtb FBA inh	Mtb FBA confirm	GDH-TPI counter-2
CC(/C=C1\SC(=O)N(CC(=O)Nc2ccc(O)cc2)C1=O)=C\c1ccccc1	18.2	1.0	-15.2	0.7	-1.2	.	.
COc1ccc(-c2oc3cc(O)c(OC)c(O)c3c(=O)c2OC)cc1O	21.6	.	.	.	-3.3	.	.
CC1(C)CC(=O)C=C(c2cc3ccccc3s2)C1	30.2	19.1	2.6	0.4	10.0	.	.
Cc1cc(N)n2ncc(-c3ccc(Cl)cc3)c2n1	12.7	96.2	7.1	-0.4	3.4	.	.
CC1(C(=O)NS(=O)(=O)c2ccc(C#N)cc2)CCN1C(=O)Cc1cccc2ccccc12 (stereo not given)	-6.2	.	.	.	-2.6	.	.
CC/C(=N\NC(=O)c1ccccc1)c1c(O)n(C2CCCCC2)c(=O)[nH]c1=O	25.0	0.9	-1.9	0.8	1.3	.	.
COc1ccc2c(c1)c1c(c(=O)n(-c3ccc(C)cc3)c(=O)n1CC(=O)NCC1CCCO1)n2C (stereo not given)	-14.6	.	.	.	28.8*	38.2*	26.6*
COC(=O)C1(Cc2ccc(O)c(CC3OC3(C)C)c2)OC(=O)C(O)=C1c1ccc(O)cc1 (stereo not given)	13.2	0.6	8.5	-1.7	-2.0	.	.
COc1ccc(NC(=O)C2Cc3c(-c4ccc5c(c4)OCO5)ccnc3O2)cc1 (stereo not given)	-0.9	.	.	.	46.4*	20.6	12.1*
CCCc1cc(=O)oc2cc(C)cc(OCC(=O)NCc3cccnc3)c12	1.5	0.5	-1.4	-2.5	76.3*	+	+
Cc1ccc(NC(=S)Nc2cccc3ccccc23)cc1	6.5	10.6	-1.1	-0.9	21.2	.	.
Cc1c(NC(=S)N/N=C/c2ccc(O)cc2)c(=O)n(-c2ccccc2)n1C	26.1	-7.3	-8.5	2.6	-3.9	.	.
CN(C)/C=N/c1nc2nccc(-c3ccccc3)n2n1	10.8	-1.6	-3.2	0.8	51.7*	132.0*	105.6*
C#CCOCCOCCOCCNc1nc(N2CCN(C(=O)C([C@@H](C)CC)n3cc(C(N)Cc4ccc(O)cc4)nn3)CC2)nc(N2CCN(C(=O)[C@H](CCC(=O)O)n3cc(C(N)CO)nn3)CC2)n1 (stereo not given in full)	0.9	-11.2	-6.3	-1.6	-0.7	.	.
O=C(C=Cc1cccs1)c1cccs1	14.5	.	.	.	-1.0	.	.
Cn1nc(/C=C/c2ccccc2)ccc1=O	0.0	-9.7	-9.3	-1.0	30.9*	63.5*	56.2*
CCOC(=O)c1c(N)n(Cc2ccco2)c2nc3ccccc3nc12	14.7	-9.1	-4.1	1.6	77.4*	198.3*	171.9*
CSc1ccc(/C=C/C(=O)OCC(=O)NC2CCCCCC2)cc1	28.9	.	.	.	29.7*	+	196.0*
O=C(NCCCN1CCOCC1)c1ccc2c(c1)N(Cc1ccc(F)cc1)CCS2	10.9	-16.4	-9.6	-2.7	94.0*	178.2*	133.6*
COC(=O)C1=CN(Cc2ccc(C)cc2)C=C(C(=O)OC)C1c1cc(OC)c(OC)c(OC)c1	12.4	-2.4	0.5	-1.4	32.7*	91.4*	73.0*
c1ccc(N2N=C(c3cccs3)CC2c2ccco2)cc1 (stereo not given)	20.4	-4.9	6.2	0.2	78.4*	13.7	10.2*
CCCCn1c(N)c(N(CCOC)C(=O)CCN2C(=O)C3CC=CCC3C2=O)c(=O)[nH]c1=O (stereo not given)	-12.7	.	.	.	-2.1	.	.
CN(CC1CCCN(CCc2ccc(F)cc2)C1)C(=O)CCC(F)(F)F (stereo not given)	11.4	-8.5	2.9	3.3	-0.5	.	.
COc1ccc(-c2ccc(C(=O)N3CCOCC3)c3occc23)c(C)c1	-0.9	.	.	.	5.1	.	.
COc1ccc(-c2cnc3nc(/N=C/N(C)C)nn3c2/N=C/N(C)C)cc1	13.3	-8.7	-2.6	0.5	-3.8	.	.
SMILES	GDH-TPI counter-1	Mtb betalactam	Rv3671c protease	UGM FP inh	Mtb FBA inh	Mtb FBA confirm	GDH-TPI counter-2
CNC(=O)c1ccc(-c2sc3nc(N4CCOCC4)c4c(c3c2N)CC(C)(C)OC4)o1	24.3	1.2	0.8	1.9	40.9*	45.5*	29.9*
COc1cccc(Cn2c3ccc(NC(=O)Cc4ccccc4C)cc3c(=O)n2C)c1	2.7	.	.	.	89.4*	+	+
Cc1ccc(C2Nc3ccccc3C(=O)N2Cc2ccco2)cc1 (stereo not given)	13.6	-2.4	-1.3	-1.2	43.0*	85.7*	56.2*
CC(C)OP(=O)(OC(C)C)C(NC(=O)c1ccccc1Br)C(N)=O (stereo not given)	0.0	-3.3	6.0	4.9	-0.3	.	.
CN1CCN(C(=O)Nc2cccc3ccccc23)CC1	-6.2	5.1	-1.6	4.5	40.2*	9.8	-6.3
COc1ccc2c(COC(=O)CCS(=O)(=O)c3ccc(C)cc3)cc(=O)oc2c1	9.1	1.4	2.1	0.9	106.6*	30.2*	25.8*
Cc1ccc(S(=O)(=O)N2CCCCC2)c(C)c1NS(C)(=O)=O	-4.8	-1.8	3.6	-1.7	3.5	.	.
COCCCn1cnc2oc3nc4ccccc4nc3c2c1=O	8.7	-15.4	9.9	2.0	100.1*	85.7*	64.5*
COC(CNC(=O)c1cccc(-n2c(=S)[nH]c3cc(Cl)ccc3c2=O)c1)OC	2.5	-4.8	-0.4	-0.2	68.0*	+	159.1*
O=C(O)c1cccc(N(CCO)CCO)c1	1.3	-4.9	2.8	0.1	38.7*	98.6*	75.3*
O=C(NN1C(=O)c2ccccc2NC1c1ccco1)c1ccc(Br)cc1 (stereo not given)	-1.6	0.2	-4.6	2.7	0.3	.	.
Cc1ccc(-n2nc(C)c3c(C)c(CCC(=O)O)c(C)nc32)cc1	1.7	2.8	3.6	-3.9	67.6*	183.6*	117.4*
CC(C)CC(c1nnnn1C(C)C)N1CCN(c2cccc(Cl)c2)CC1 (stereo not given)	-4.5	-7.5	2.0	1.3	42.4*	+	+
CC(C)Sc1nc(NCc2ccco2)c2c3c(sc2n1)COC(C)(C)C3	9.4	41.2	-1.9	-0.2	85.0*	+	+
COc1ccc(-c2cc(=O)c3c(O)c(OC)c(O)cc3o2)cc1	19.4	-0.3	-8.0	0.9	-1.6	.	.
CCCNC(=O)c1oc2ccc3c(c2c1C)C(=O)CC(C)(C)O3	11.9	10.5	8.1	-1.8	36.2*	54.6*	51.3*
CCOC(=O)C1=CCN(S(=O)(=O)c2ccccc2Cl)C1c1cccc(Cl)c1 (stereo not given)	.	.	.	.	-1.1	.	.
Cc1ccc(-c2cc(C(=O)OCC(=O)Nc3cc(C)on3)c3ccccc3n2)c(C)c1	8.6	-4.1	12.8	0.8	103.1*	58.3*	49.6*
CCc1ccc(C(=O)C[n+]2cccc3cc(OC)ccc32)cc1	6.5	11.9	.	-1.1	40.5*	25.6	19.6*
CCSc1nc(-c2ccc(OC)cc2)ccc1C#N	13.3	79.9	2.4	-2.3	42.3*	83.9*	80.2*
CN(CC(=O)NCc1ccccc1)CC(=O)Nc1ccc(Cl)c(C(F)(F)F)c1	6.6	-5.8	2.7	0.1	34.3*	92.5*	73.2*
O=C(NC1CC1)c1cc(-c2ccc(Br)cc2)nc2ccccc12	1.9	1.2	-11.5	1.5	-0.4	.	.
Cc1ccc(-c2nc3cc(NC(=O)C(C)C)ccc3o2)cc1C	17.8	-15.6	0.2	-1.4	44.9*	50.4*	34.7*
CCOC(=O)c1c(-c2ccc(OC)cc2)cn2ccccc12	3.5	-5.5	7.4	0.4	26.1	.	.

Source: PubChem
